Experiment [1] concerns the target Albumin (Bos taurus) (UniProt P02769). Kind of experiment: bovine serum albumin binders on microarray, profiling panel, artefact control for SMM control protein annotation, biochemical, small-molecule microarray, Alexa647 label, 635/667 nm fluorescence (AID 1118).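 Also: score merges 667 nm emission intensity and signal-to-noise per printed compound spot.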 Particulars: BSA-A647 binding, fluorescence 635 nm, higher = more signal.
Experiment [2] in a line: small-molecule microarray binders of probe aXIP, primary screen, biochemical, NeuroSMM set, 635/667 nm fluorescence (AID 1119).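 Also: probe is the protein aXip251-270 applied at 1 µg/mL to compound-printed slides; binding of probe to printed compounds measured as 667 nm fluorescence plus signal to noise.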 Particulars: higher = more signal, called active from +8 up or from −8 down.
Experiment [3] in a line: small-molecule binders of probe aNOTCH3, primary screen, biochemical, small-molecule microarray, 635/667 nm fluorescence (AID 1120).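 Also: probe is a biotin-tagged antibody raised against NOTCH3 rather than NOTCH3 protein; score merges spot fluorescence near 667 nm with spot signal to noise.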 Particulars: higher = more signal.
Experiment [4] can be described thus: small-molecule binders of probe aNOTCH2, primary screen, biochemical, small-molecule microarray, 635/667 nm fluorescence (AID 1121).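 Also: score merges feature fluorescence read at 667 nm with its signal to noise.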 The following applies: higher = more signal.
Experiment [5] deals with Carbonic anhydrase 2 (Homo sapiens) (UniProt P00918). Nature of the experiment: CAII small-molecule binders, profiling panel, biochemical, small-molecule microarray, Alexa647-labelled CAII (AID 1122). Particulars: CAII-A647 binding fluorescence, higher = more signal.
Experiment [6] can be described thus: COS7 lysate on small-molecule microarray, probe aHis, 635 nm (AID 1123).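 Also: z-score combines 667nm fluorescence intensity with signal-to-noise per printed compound spot.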 Particulars: COS7 cell lysate, fluorescence, higher = more signal.
A short description of experiment [7]: compound binding in COS7 lysate, probe aLAP1, primary screen, cell lysate, small-molecule microarray (AID 1124).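 Also: lysate comes from COS7 cells expressing LAP1 and is applied at 0.3 µg/mL; score merges spot fluorescence near 667 nm with signal-to-noise over triplicate slides.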 Particulars: probe aLAP1, fluorescence, higher = more signal.
The subject of experiment [8] is Sam68 (KHDRBS1). Kind of experiment: Sam68 small-molecule binders, primary screen, biochemical, small-molecule microarray, 635 nm fluorescence (AID 1125).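 Also: score merges 667 nm channel intensity with signal to noise over triplicate slides.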 The following applies: small-molecule microarray binding, higher = more signal.
Experiment [9] relates to Chordin-like protein 2 (CHRDL2). Kind of experiment: CHRDL2 small-molecule binders, primary screen, biochemical, small-molecule microarray, 635 nm fluorescence (AID 1126).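 Also: printed compound slides probed with Chrdl2 protein at 4 µg/mL for 1 h at 4 C; score merges 667 nm emission intensity with signal to noise over three replicate slides.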 The following applies: small-molecule microarray binding, fluorescence 635 nm; higher = more signal.
Experiment [10] deals with Concanavalin-A (Canavalia ensiformis) (UniProt P02866). Kind of experiment: ConA small-molecule binders, primary screen, artefact control for SMM control protein annotation, biochemical, small-molecule microarray, Alexa647 label, 635 nm (AID 1127).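 Also: z combines 667 nm emission intensity with signal-to-noise across three replicate slides.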 Particulars: ConA-A647 binding fluorescence, higher = more signal.
Experiment [11] can be described thus: anti-His antibody binders, primary screen, artefact control for SMM control protein annotation, biochemical, small-molecule microarray, 635 nm fluorescence (AID 1128).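 Also: score merges feature fluorescence with signal-to-noise for each printed compound spot.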 The following applies: anti-His Alexa647 antibody binding, higher = more signal.
Experiment [12] deals with Human papillomavirus type 1a E7 protein (residues 1-88). Nature of the experiment: HPV1a E7 small-molecule binders, primary screen, biochemical, small-molecule microarray, residues 1-88, 635 nm (AID 1129). Particulars: small-molecule microarray binding, fluorescence 635 nm; higher = more signal.
The target in experiment [13] is Focal adhesion kinase 1 (Homo sapiens) (UniProt Q05397). Kind of experiment: small-molecule microarray binders of FAK, primary screen, biochemical, 635/667 nm fluorescence, BSA, DTT (AID 1130).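 Also: composite of spot emission at 667 nm and signal to noise over triplicate slides.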 Particulars: PTK2 binding, 635 nm fluorescence, higher = more signal.
Experiment [14] concerns Fibrinogen (Alexa647-labelled). Nature of the experiment: fibrinogen binders on compound microarrays, profiling panel, artefact control for SMM control-protein annotation, biochemical, small-molecule microarray, 635/667 nm fluorescence (AID 1131).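 Also: z-score merges 667 nm fluorescence with per-spot signal-to-noise over triplicate slides.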 The following applies: fibrinogen-A647 binding fluorescence, higher = more signal.
Experiment [15] deals with Follistatin (Homo sapiens) (UniProt P19883). Nature of the experiment: follistatin binders on small-molecule microarrays, primary screen, biochemical, small-molecule microarray, 635/667 nm fluorescence (AID 1132). Particulars: FST binding, 635 nm fluorescence, higher = more signal.
Experiment [16] has as its target Fibroblast growth factor 2 (Homo sapiens) (UniProt P09038). Kind of experiment: FGF2 binders on small-molecule microarrays, primary screen, biochemical, small-molecule microarray, 635/667 nm fluorescence (AID 1133). The following applies: small-molecule microarray binding, FGF2, fluorescence 635/667; higher = more signal.
Experiment [17] is described as follows: mitochondrial membrane potential change in A549 cells, profiling panel, cell-based, JC-1 fluorescence, basal, 24 h, 100 nL (AID 1138).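 Also: A549 lung adenocarcinoma cells under basal conditions with no added stimulus; test concentration not given here.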 Particulars: higher = more signal.
For experiment [18], the system named is Lefty1. Nature of the experiment: Lefty1 binders on small-molecule microarrays, primary screen, biochemical, small-molecule microarray, 635/667 nm fluorescence (AID 1139). Particulars: small-molecule microarray binding, fluorescence 635/667; higher = more signal.
Experiment [19] relates to wheat germ agglutinin (Triticum aestivum), Alexa647-labelled. Nature of the experiment: wheat germ agglutinin binders on compound microarrays, profiling panel, artefact control for SMM control-protein annotation, biochemical, small-molecule microarray, 635/667 nm fluorescence (AID 1140).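 Also: score merges 667 nm feature emission with signal to noise over triplicate slides.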 Particulars: WGA-A647 binding, 635 nm fluorescence, higher = more signal.
The target in experiment [20] is Luciferin 4-monooxygenase (Photinus pyralis) (UniProt P08659). Kind of experiment: firefly luciferase enzyme inhibitors, primary screen, biochemical, luminescence, purified enzyme, 2006 set (AID 1141).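 Also: cell-free assay with purified firefly luciferase at 100 ng per well in PBS; test concentration not given here.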 The following applies: SteadyGlo luminescence, 30 min, higher = more signal, called active from +8 up or from −8 down.

Calls of active or inactive are those of the source.

For five molecules, composite z-score, composite Z-score and z-score results are on record in PubChem BioAssay.

Sequence of Concanavalin-A (Canavalia ensiformis) (P02866 whole entry, looked up): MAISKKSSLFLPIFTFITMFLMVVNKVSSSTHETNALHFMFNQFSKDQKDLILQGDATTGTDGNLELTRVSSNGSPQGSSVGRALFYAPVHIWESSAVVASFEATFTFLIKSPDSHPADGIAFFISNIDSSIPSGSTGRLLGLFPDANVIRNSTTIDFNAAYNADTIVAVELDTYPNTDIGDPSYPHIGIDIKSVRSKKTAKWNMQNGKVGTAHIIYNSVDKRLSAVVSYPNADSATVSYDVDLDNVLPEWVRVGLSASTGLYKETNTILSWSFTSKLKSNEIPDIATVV
Sequence of Albumin (Bos taurus) (P02769 whole entry, looked up): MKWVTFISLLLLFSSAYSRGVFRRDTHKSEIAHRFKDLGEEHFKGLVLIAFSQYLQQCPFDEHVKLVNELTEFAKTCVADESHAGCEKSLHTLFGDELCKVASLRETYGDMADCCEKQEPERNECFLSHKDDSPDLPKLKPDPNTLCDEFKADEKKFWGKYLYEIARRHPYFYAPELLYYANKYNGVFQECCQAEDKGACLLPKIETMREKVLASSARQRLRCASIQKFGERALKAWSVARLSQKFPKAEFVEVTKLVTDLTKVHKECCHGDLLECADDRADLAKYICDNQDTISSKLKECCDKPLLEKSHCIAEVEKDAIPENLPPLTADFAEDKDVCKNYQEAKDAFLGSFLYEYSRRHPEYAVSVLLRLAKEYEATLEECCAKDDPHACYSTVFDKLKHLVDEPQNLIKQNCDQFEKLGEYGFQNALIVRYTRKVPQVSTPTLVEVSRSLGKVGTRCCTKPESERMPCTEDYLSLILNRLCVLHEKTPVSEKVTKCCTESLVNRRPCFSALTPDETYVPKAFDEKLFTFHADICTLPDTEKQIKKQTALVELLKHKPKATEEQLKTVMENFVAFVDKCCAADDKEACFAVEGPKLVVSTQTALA
Sequence of Focal adhesion kinase 1 (Homo sapiens) (Q05397 whole entry, looked up): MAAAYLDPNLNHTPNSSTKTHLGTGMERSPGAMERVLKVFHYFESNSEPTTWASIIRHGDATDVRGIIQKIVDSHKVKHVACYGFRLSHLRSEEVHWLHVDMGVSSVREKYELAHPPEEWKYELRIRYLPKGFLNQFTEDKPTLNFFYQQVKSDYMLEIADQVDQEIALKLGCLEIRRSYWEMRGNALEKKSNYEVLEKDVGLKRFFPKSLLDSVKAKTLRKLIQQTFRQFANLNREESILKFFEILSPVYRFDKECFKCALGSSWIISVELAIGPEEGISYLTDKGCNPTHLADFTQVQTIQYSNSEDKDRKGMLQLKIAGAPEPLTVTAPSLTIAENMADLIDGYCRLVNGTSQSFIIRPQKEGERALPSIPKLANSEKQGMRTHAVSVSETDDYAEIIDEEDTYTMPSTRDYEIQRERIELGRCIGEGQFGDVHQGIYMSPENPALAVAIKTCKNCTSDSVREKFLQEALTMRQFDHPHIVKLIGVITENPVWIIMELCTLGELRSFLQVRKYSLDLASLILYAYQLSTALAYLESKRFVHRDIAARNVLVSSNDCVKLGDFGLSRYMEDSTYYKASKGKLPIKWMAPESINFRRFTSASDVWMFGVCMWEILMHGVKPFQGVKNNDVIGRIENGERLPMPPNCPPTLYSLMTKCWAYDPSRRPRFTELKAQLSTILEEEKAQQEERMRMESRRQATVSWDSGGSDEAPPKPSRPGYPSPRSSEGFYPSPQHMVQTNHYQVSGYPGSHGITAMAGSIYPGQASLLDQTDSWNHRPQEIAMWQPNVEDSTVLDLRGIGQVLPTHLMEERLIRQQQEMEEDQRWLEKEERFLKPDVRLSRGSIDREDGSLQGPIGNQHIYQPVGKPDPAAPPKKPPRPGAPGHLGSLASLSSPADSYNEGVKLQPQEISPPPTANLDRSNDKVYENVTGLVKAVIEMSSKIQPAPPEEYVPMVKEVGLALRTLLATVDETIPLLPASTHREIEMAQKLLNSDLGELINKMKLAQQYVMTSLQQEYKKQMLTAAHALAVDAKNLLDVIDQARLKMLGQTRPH
Sequence of Follistatin (Homo sapiens) (P19883 whole entry, looked up): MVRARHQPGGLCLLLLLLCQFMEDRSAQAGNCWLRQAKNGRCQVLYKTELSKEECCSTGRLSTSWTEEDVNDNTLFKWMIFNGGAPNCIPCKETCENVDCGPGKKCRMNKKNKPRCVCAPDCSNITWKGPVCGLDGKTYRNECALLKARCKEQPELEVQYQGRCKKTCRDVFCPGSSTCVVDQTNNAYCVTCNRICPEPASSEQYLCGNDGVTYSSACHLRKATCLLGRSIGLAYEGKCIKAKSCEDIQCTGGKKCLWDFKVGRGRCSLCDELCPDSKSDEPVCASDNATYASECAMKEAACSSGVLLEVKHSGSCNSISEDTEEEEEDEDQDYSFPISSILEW
Sequence of Fibroblast growth factor 2 (Homo sapiens) (P09038 whole entry, looked up): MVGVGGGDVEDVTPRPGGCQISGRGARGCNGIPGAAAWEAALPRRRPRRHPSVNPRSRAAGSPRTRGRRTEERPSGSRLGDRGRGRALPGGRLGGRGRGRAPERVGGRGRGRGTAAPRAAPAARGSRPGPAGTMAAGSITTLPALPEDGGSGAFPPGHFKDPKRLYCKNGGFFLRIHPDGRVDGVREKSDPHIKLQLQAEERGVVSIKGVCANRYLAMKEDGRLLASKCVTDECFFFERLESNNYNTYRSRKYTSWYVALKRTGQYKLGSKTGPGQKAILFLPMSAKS
Sequence of Luciferin 4-monooxygenase (Photinus pyralis) (P08659 whole entry, looked up): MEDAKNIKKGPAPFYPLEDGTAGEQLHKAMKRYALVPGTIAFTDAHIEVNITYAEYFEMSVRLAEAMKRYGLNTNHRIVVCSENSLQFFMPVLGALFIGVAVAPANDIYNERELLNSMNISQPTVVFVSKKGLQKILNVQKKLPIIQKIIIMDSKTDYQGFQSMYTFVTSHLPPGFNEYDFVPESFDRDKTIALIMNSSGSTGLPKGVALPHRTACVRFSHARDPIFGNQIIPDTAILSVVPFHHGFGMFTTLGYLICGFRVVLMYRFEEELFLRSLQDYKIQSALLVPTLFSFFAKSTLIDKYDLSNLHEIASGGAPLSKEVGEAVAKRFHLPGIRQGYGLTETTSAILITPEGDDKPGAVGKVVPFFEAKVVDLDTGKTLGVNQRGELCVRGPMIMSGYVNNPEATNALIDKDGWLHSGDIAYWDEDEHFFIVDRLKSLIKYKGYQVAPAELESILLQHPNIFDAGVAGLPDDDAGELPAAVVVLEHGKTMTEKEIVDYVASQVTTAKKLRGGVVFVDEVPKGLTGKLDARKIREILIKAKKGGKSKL

For `CC(C)NC(=O)[C@@]1(c2ccc([N+](=O)[O-])cc2)CC(=O)N(C2CCCCC2)[C@@H]1c1ccc(CO)cc1I`, the composite z-score in [1] is 0.0092; in experiment [3] it was -0.0647; in [4], 0.083; in experiment [5], 0.421; in experiment [6], 1.27; in experiment [7], 0.321. Moreover, the composite z-score is 0.93 in experiment [8]; -0.589 in [9]; 0.347 in experiment [10]; -0.0568 in experiment [11]; 1.15 in [12]; 0.52 in [13]. For the same molecule, the composite z-score in experiment [14] was -0.517; in experiment [15] it was -0.315; in [16], -0.331; in experiment [18], -0.491; in experiment [19], -0.0784. In experiment [2], the composite Z-score was 0.691 (inactive). For the same molecule, the z-score in experiment [17] was 2.97; in experiment [20], -1.11 (inactive).
As for `C=CCNC(=O)[C@@H]1[C@H]2C(=O)O[C@H](c3ccccc3)[C@H](c3ccccc3)N2[C@H](c2ccc(OCCO)cc2)[C@@]12C(=O)Nc1ccc(C#CCC(C(=O)OC)C(=O)OC)cc12`, the composite z-score in experiment [1] is 0.64; in experiment [3], 0.277; in experiment [4], 0.0302; in experiment [5], 0.641; in experiment [6], 2; in experiment [7], 0.978. The composite z-score in experiment [8] was 1.29; in experiment [9], 0.392; in experiment [10], 1.16; in experiment [11], 2.67; in experiment [12], 1.2; in experiment [13], 0.913. In addition, the composite z-score was 0.641 in experiment [14]; 0.85 in experiment [15]; 0.582 in [16]; 0.728 in experiment [18]; 1.25 in experiment [19]. Also, the composite Z-score in experiment [2] was 0.788 (inactive). Besides, the z-score in experiment [17] was -0.21; in [20] it was -1.08 (inactive).
With `C=CCC(OC(C)=O)[C@@H]1[C@@H](N(Cc2cc3ccccc3o2)C(=O)c2cccc3ccccc23)c2cc(OCCCO)ccc2N1C(=O)c1ccc(-c2ccccc2)cc1` (stereo not given in full), the composite z-score in [1] was 0.236; in experiment [3] it was 0.0779; in experiment [4], -0.113; in experiment [5], -0.0159; in [6] it was 0.317; in [7], -0.187. Further, the composite z-score was 0.195 in experiment [8]; 0.107 in experiment [9]; -0.505 in experiment [10]; -0.202 in experiment [11]; 0.0155 in experiment [12]; -0.166 in [13]. For the same molecule, the composite z-score in experiment [14] is -0.827; in [15], 0.791; in experiment [16], 0.401; in experiment [18] it was 0.218; in experiment [19] it was 0.297. In addition, the composite Z-score in [2] was -0.418 (inactive). For the same molecule, the z-score is 0.461 in experiment [17] and -0.219 (inactive) in experiment [20].
As for `CCOC(=O)C[C@H]1[C@H](OC(=O)c2ccc(C(=O)c3ccccc3)cc2)[C@@H](NC(=O)c2ccc3ccccc3n2)c2cc(OCCCO)ccc2N1C(=O)c1ccccc1`, the composite z-score in experiment [1] is 0.583; in experiment [3] it was 0.0488; in experiment [4], -0.0646; in experiment [5], 0.249; in experiment [6] it was 0.994; in experiment [7] it was 0.545. Moreover, the composite z-score is 1.29 in [8]; -0.322 in [9]; 1.12 in experiment [10]; -0.0053 in [11]; 0.924 in [12]; 0.0305 in experiment [13]. In addition, the composite z-score in experiment [14] was 0.807; in [15] it was 0.559; in experiment [16] it was 0.674; in experiment [18], 1.63; in experiment [19], 0.761. The composite Z-score in experiment [2] is -0.12 (inactive). The values for the z-score in experiment [17] and in [20] were 0.332 and 0.393 (inactive), respectively.
`O=C(c1ccccc1)N1C(=O)[C@@]2(Cc3ccccc31)N=C(c1ccc(OCCCO)cc1)O[C@H]2c1ccccc1`: the composite z-score in [1] is -0.85; in [3], 0.33; in [4], 0.14; in experiment [5], 0.575; in experiment [6], 2.41; in experiment [7], 1.22. Further, the composite z-score in experiment [8] was found to be 1.31; in experiment [9] it was 0.897; in [10], 1.14; in experiment [11], 1.39; in [12] it was 1.21; in experiment [13] it was 1.23. Also, the composite z-score in experiment [14] worked out at 0.657; in [15], 1.4; in [16], 1.45; in experiment [18], 0.856; in experiment [19] it was 0.811. Moreover, the composite Z-score in [2] is 0.718 (inactive). Further, the z-score in [17] was -1.02; in [20], -1.14 (inactive).
